The numbers were not newly measured in PubChem BioAssay AID977608, which cites them from elsewhere.

A short description of this series: literature IC50 values for PDB complexes, PDB-derived complexes (AID 977608). The following applies: PDB protein-ligand complexes.
The mark [1] stands for this setting: protein: metallodependent class II fructose-1,6-bisphosphate aldolase (FBA-tb), PDB entry 4a22 unless noted.

Hit rate of the full screen: of about 4,300 compounds, about 4,300 (100%) were called active. Cut-off not given; nearly all actives show IC50 up to about 1400 µM. The set was probably picked from earlier hits. Some of the results follow. *1 amine or outer side, *2 acyl side, *3 side chain or, on linkers, in order; H or OH if unused. Where a SMILES comes first, the peptide text is derived from it. Square brackets hold non-standard residues; d marks the D form. Residues, ends and D or L forms follow the SMILES beside them. Side-chain parts run from the residue outwards. Peptide text beside a SMILES is read from it. [ ]: non-standard residue; d: D form. The star is where a group is joined. N(2S-NH-3-Ph-propyl)Phe = O=C([C@H](Cc1ccccc1)N(C[C@H](Cc1ccccc1)N[*:3])[*:1])[*:2]; Orn(CH(NH2)2) = NC(N)NCCC[C@H](N)C(=O)O; X1 = CC(N)NCCC[C@H](N)C(=O)*; Nle = CCCC[C@H](N)C(=O)O

As a reminder, the IC50 is the concentration needed to halve the response being measured. For the molecule `COCCN/C=C1/C(=O)N(C)c2ccc(C(F)(F)F)cc2N(c2ccccc2)C1=O`, the IC50 under setting [1] is 890 nM [protein: HIV-1 capsid protein (N-terminal domain), PDB entry 4inb] (active).
`C[N+](C)(C)CCCP(O)O`: the IC50 under setting [1] was 520 nM [protein: human gamma-butyrobetaine hydroxylase, PDB entry 4bgk] (active).
As to `O=C(O)c1ccc2cccc(O)c2n1`, the IC50 under setting [1] was 10000 nM [protein: M. tuberculosis's class IIa fructose 1,6-bisphosphate aldolase, MtFBA, PDB entry 4lv4] (active).
Take `c1csc(-c2cc(CNC34CC5CC(CC(C5)C3)C4)no2)c1`: the IC50 under setting [1] was 16000 nM [protein: Membrane ion channel M2, PDB entry 2ly0] (active).
As for `COCN1CCC(C(N)=O)CC1`, the IC50 under setting [1] was 300000 nM [protein: ACETYLCHOLINESTERASE, PDB entry 3zlv] (active).
On to `Cc1cc(S(=O)(=O)N(Cc2ccc(CN)cc2)[C@H](C)C(=O)NO)ccc1F`, for which the IC50 under setting [1] was 5600 nM [PDB entry 4pkv] (active).
With `Cc1cc(S(=O)(=O)N(Cc2cccc(N)c2)[C@H](C)C(=O)NO)ccc1F`, the IC50 under setting [1] is 30000 nM [PDB entry 4pku] (active).
Consider `Cc1cc(S(=O)(=O)N(Cc2ccc([N+](=O)[O-])cc2)[C@H](C)C(=O)NO)ccc1F`, for which the IC50 under setting [1] was 14900 nM [PDB entry 4pkt] (active).
Regarding `Cc1cc(S(=O)(=O)N(Cc2ccccc2)[C@H](C)C(=O)NO)ccc1F`, the IC50 under setting [1] is 15200 nM [PDB entry 4pkr] (active).
Consider `Cc1cc(S(=O)(=O)N(Cc2cccnc2)[C@H](C)C(=O)NO)ccc1F`, for which the IC50 under setting [1] is 15200 nM [PDB entry 4pks] (active).
For the molecule `FC(F)(F)c1nc2ccccc2[nH]1`, under setting [1], the IC50 is 138 µM [protein: 3-OXOACYL-[ACYL-CARRIER-PROTEIN] REDUCTASE FABG, PDB entry 4bnt] (active).
In the case of `CCOC(=O)CC[C@H](C[C@@H]1CCNC1=O)NC(=O)[C@@H](CC(=O)[C@@H](NC(=O)c1cc(C)on1)C(C)C)Cc1ccc(F)cc1`, the IC50 under setting [1] was 1670 nM [protein: 3C proteinase, PDB entry 4ght] (active).
As to `O=C(CO[P+](O)(O)O)N(O)CCCCO[P+](O)(O)O`, the IC50 under setting [1] is 3.2 nM (active).
For `CCC(CC)O[C@@H]1C[C@H](C(=O)O)C[C@H](N)[C@H]1NC(C)=O`, the half-maximal inhibitory concentration (IC50) by setting is: (protein: Neuraminidase7, PDB entry 4qn7) 0.84 nM (active); (protein: Neuraminidase, PDB entry 4mww) 215000 nM (active).
Turning to `CCC(CC)O[C@@H]1C[C@@H](C(=O)O)C[C@H](N)[C@H]1NC(C)=O`, the IC50 under setting [1] was 0.79 nM [protein: Neuraminidase, PDB entry 4mwq] (active).
On to `CCC(CC)O[C@@H]1CC(C(=O)O)C[C@H](N)[C@H]1NC(C)=O` (stereo not given in full), for which, under setting [1], the IC50 was 0.5 nM [protein: Neuraminidase, PDB entry 4hzx] (active).
Consider `CCC(CC)O[C@@H]1CC(C(=O)O)=C[C@H](N)[C@@H]1NC(C)=O`, for which the IC50 under setting [1] was 0.9 nM [protein: Influenza Neuraminidase H3N8, PDB entry 4m3m] (active).
`Nc1c2c(nc3cc(Cl)ccc13)C[C@H]1C=C(CCCCn3cc(CO)nn3)C[C@@H]2C1`: the IC50 under setting [1] is 0.43 nM [protein: ACETYLCHOLINESTERASE, PDB entry 4a16] (active).
Turning to `Nc1c2c(nc3cc(Cl)ccc13)C[C@H]1C=C(CCO)C[C@@H]2C1`, under setting [1], the IC50 is 1.1 nM [protein: ACETYLCHOLINESTERASE, PDB entry 4bdt] (active).
On to `O=C(O)Cc1cc(=O)oc2c(O)c(O)ccc12`, for which the IC50 under setting [1] is 4800 nM [protein: Reverse transcriptase/ribonuclease H RT RNase H, PDB entry 4qag] (active).
As for `CC[C@H](C)[C@H]1NC(=O)[C@@H](NC(=O)[C@H](C)[C@H](O)C(C)C)[C@@H](C)OC(=O)[C@@H]2COC(=O)CNC(=O)/C=C/[C@]3(CO3)[C@@H](C)Oc3ccc(cc3)[C@H](NC1=O)C(=O)N(C)[C@@H](Cc1ccccc1)C(=O)N[C@H]([C@@H](C)O)C(=O)N2`, the IC50 under setting [1] is 200 nM [protein: Escherichia coli RNA polymerase, PDB entry 4mex] (active).
On to `C[C@H](N)C(=O)N[C@@H](C)C(=O)N[C@@H](C)C(=O)O`, for which, under setting [1], the IC50 was 340000 nM [protein: DI-OR TRIPEPTIDE\:H+ SYMPORTER, PDB entry 4d2d] (active).
In the case of `C[C@@]1(O)CCN2C(=O)CCc3cccc1c32`, under setting [1], the IC50 was 198000 nM [protein: DUAL SPECIFICITY MITOGEN-ACTIVATED PROTEIN KINASE KINASE 1, PDB entry 3zlw] (active).
With `Oc1cc(Cl)ccc1Oc1ccc(Cl)cc1Cl`, the IC50 under setting [1] was 54.7 µM [protein: Enoyl-[acyl-carrier-protein] reductase hERG, PDB entry 4w9n] (active).
As to `Nc1nc2nc(C(=O)NCCNC(=O)O)cnc2c(=O)[nH]1`, the IC50 under setting [1] was 28000 nM [PDB entry 4mx5] (active).
Regarding `Nc1nc2nc(C(=O)NCCNC(=O)Nc3ccccc3)cnc2c(=O)[nH]1`, the IC50 under setting [1] was 209000 nM [PDB entry 4mx1] (active).
Consider `NCCCCC[C@@H](C[SeH5])C(=O)O`, for which the IC50 under setting [1] was 2 nM [protein: Carboxypeptidase B, PDB entry 3wc5] (active).
In the case of `CCCC[C@H](NC(=O)[C@H](C)NC(=O)[C@H](CCC(=O)O)NC(=O)[C@H](Cc1ccccc1)NC[C@H](Cc1ccccc1)NC(=O)[C@@H](NC(=O)[C@@H](N)CCCNC(C)N)C(C)C)C(=O)O` (stereo partly drawn) (H-[N(2S-NH-3-Ph-propyl)Phe]([Val-X1])EA[Nle]-OH), the IC50 under setting [1] was 142 nM [protein: HIV-1 PROTEASE (Q7K, L10I, D25N, M36V, M46L, I54V, I62V, L63P, A71V, V82T, I84V, L90M mutation), PDB entry 4gye] (active).
In the case of `Nc1ncnc2c1ncn2[C@@H]1O[C@H](CO[P+](=O)O[C@@H]2[C@H](O)[C@@H](CO[P+](O)(O)O[C@@H]3[C@H](O)[C@@H](CO[P+](O)(O)O)O[C@H]3n3cnc4c(N)ncnc43)O[C@H]2n2cnc3c(N)ncnc32)[C@@H](O)[C@H]1O` (stereo not given in full), under setting [1], the IC50 is 13 nM [protein: interferon-induced endoribonuclease, ribonuclease L, PDB entry 1wdy] (active).
As for `Oc1c(Br)cccc1-c1[nH]c(Br)c(Br)c1Br`, the IC50 under setting [1] is 19000 nM [protein: Non-Mevalonate Pathway Enzyme IspD from Arabidopsis thaliana, PDB entry 4nan] (active).
Take `Oc1c(Br)cc(Br)cc1-c1[nH]c(Br)c(Br)c1Br`: the IC50 under setting [1] is 1400 nM [protein: Non-Mevalonate Pathway Enzyme IspD from Arabidopsis thaliana, PDB entry 4nak] (active).
As to `Oc1c(Cl)cc(Cl)cc1-c1[nH]c(Br)c(Br)c1Br`, the IC50 under setting [1] was 2200 nM [protein: Non-Mevalonate Pathway Enzyme IspD from Arabidopsis thaliana, PDB entry 4nal] (active).
For `CC(C)C[C@H](NC(=O)[C@H](CO)NC(=O)[C@H](CO)NC(=O)[C@H](CCC(=O)O)NC(=O)[C@H](Cc1ccc(O)cc1)NC(=O)[C@H](Cc1ccc(O)cc1)NC(=O)[C@H](CCCNC(N)N)NC(=O)[C@@H](N)Cc1c[nH]cn1)C(=O)N[C@@H](CCC(=O)O)C(=O)N1CCC[C@H]1C(=O)N[C@@H](Cc1c[nH]c2ccccc12)C(=O)N[C@@H](Cc1ccc(O)cc1)C(=O)N1CCC[C@H]1C(=O)N[C@@H](CC(=O)O)C(=O)O` (H-H[Orn(CH(NH2)2)]YYESSLEPWYPD-OH), under setting [1], the IC50 is 120 nM [PDB entry 1jbd] (active).
As for `CC(C)C[C@H](NC(=O)[C@H](CO)NC(=O)[C@H](CO)NC(=O)[C@H](CCC(=O)O)NC(=O)[C@H](Cc1ccc(O)cc1)NC(=O)[C@H](Cc1ccc(O)cc1)NC(=O)[C@H](CCCNC(N)N)NC(=O)[C@@H](N)Cc1c[nH]c2ccccc12)C(=O)N[C@@H](CCC(=O)O)C(=O)N1CCC[C@H]1C(=O)N[C@@H](Cc1ccc(O)cc1)C(=O)N1CCC[C@H]1C(=O)N[C@@H](CC(=O)O)C(=O)O` (H-W[Orn(CH(NH2)2)]YYESSLEPYPD-OH), the IC50 under setting [1] was 2 nM [PDB entry 1haa] (active).
`CC(C)C[C@H](NC(=O)[C@H](CO)NC(=O)[C@H](CO)NC(=O)[C@H](CCC(=O)O)NC(=O)[C@H](Cc1ccc(O)cc1)NC(=O)[C@H](Cc1ccc(O)cc1)NC(=O)[C@H](CCCNC(N)N)NC(=O)[C@@H](N)Cc1ccccc1)C(=O)N[C@@H](CCC(=O)O)C(=O)N1CCC[C@H]1C(=O)N[C@@H](Cc1c[nH]c2ccccc12)C(=O)N[C@@H](CC(=O)O)C(=O)N[C@@H](CC(=O)O)C(=O)O` (HELM PEPTIDE1{F.[NC(N)NCCC[C@H](N[*:1])C(=O)[*:2]].Y.Y.E.S.S.L.E.P.W.D.D}$$$$V2.0): the IC50 under setting [1] was 4.9 nM [PDB entry 1rgj] (active).
Regarding `C[C@@H]1Oc2ccc(CN3CC=C(c4ccc(Cl)cc4)CC3)cc2NC1=O`, the IC50 under setting [1] is 3 nM [protein: Poly [ADP-ribose] polymerase 1, PDB entry 4l6s] (active).
On to `COC(=O)C[C@@H](C)c1n[nH]c2nc(N)[nH]c(=O)c2c1=O`, for which the IC50 under setting [1] is 376000 nM [protein: Dihydropteroate synthase, PDB entry 4d8a] (active).
On to `CCC(CC)Oc1cc(C(=O)O)cc(N)c1NC(C)=O`, for which the IC50 under setting [1] was 8.31 nM [protein: Neuraminidase, PDB entry 4hzz] (active).
Turning to `CCc1c(C)nc(-c2ccc(Cl)s2)nc1Nc1ccc(CC(=O)O)cc1`, the IC50 under setting [1] is 32 nM [protein: Catalytic Domain Of Human Phosphodiesterase 4B, PDB entry 4myq] (active).
For the molecule `Cc1nc(-c2nc3ccc(Cl)cc3[nH]2)c(C)c(-c2ccccc2)c1[C@H](OC(C)(C)C)C(=O)O`, the IC50 under setting [1] is 5.03 nM [protein: Integrase HIV-1 IN CCD F185K/A128T, PDB entry 4o5b] (active).
With `Cc1ccc(-c2c([C@H](OC(C)(C)C)C(=O)O)c(C)nc3ccccc23)cc1C`, the IC50 under setting [1] is 55 nM [protein: HIV-1 Integrase (F185K mutation), PDB entry 4e1m] (active).
Regarding `Cc1nc2ccccc2c(-c2cc(F)c3c(c2C)CCCO3)c1[C@H](OC(C)(C)C)C(=O)O`, under setting [1], the IC50 was 67 nM [protein: HIV-1 integrase (F185K mutation), PDB entry 4e1n] (active).
`CO[C@H](C(=O)O)c1c(C)nc2ccc(Br)cc2c1-c1ccc(Cl)cc1`: the IC50 by setting is: (protein: HIV-1 Integrase catalytic core domain (A128T, F185K mutation), PDB entry 4jlh) 4000 nM (active); (protein: HIV-1 Integrase, PDB entry 4dmn) 2300 nM (active).
